In assay [1] the test system is TRPC4 beta (transient receptor potential cation channel C4), mouse. As to the kind of experiment: TRPC4 cation channel opening, retest – cell-based, Fluo4 calcium, HEK293 TRPC4beta/mu-opioid, duplicates, 10 µM, confirmation (AID 2426;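 active = fluorescence ratio normalized to control raised more than 50% in primary screen plus both repeat runs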). The note with it: Fluo4 calcium fluorescence, at 10 µM; stronger effect = higher value.
Assay [2] concerns transient receptor potential cation channel C4 beta (TRPC4), mouse. As to the kind of experiment: TRPC4 cation channel opening, second retest – cell-based, second round, Fluo4, HEK293 TRPC4beta/mu-opioid, 1 µM, confirmation (AID 2461;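 active = primary screen active and over 50% activation in each of two duplicate runs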). The note with it: Fluo4 calcium fluorescence, at 1 µM; stronger effect = higher value.
The subject of assay [3] is TRPC4 (transient receptor potential cation channel C4 beta), mouse. Put plainly: potentiation of DAMGO EC20 TRPC4 response – cell-based, second round, Fluo-4, HEK293 TRPC4beta/mu-opioid, 1 µM, confirmation (AID 2554;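 active = primary screen hit whose fluorescence ratio, in both repeats, exceeds the weak agonist control mean by 3 SD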). The note with it: DAMGO EC20, Fluo-4 calcium flux, at 1 µM; stronger effect = higher value. For orientation: Calcium assays in cells follow changes in intracellular calcium, usually with a dye or a luminescent sensor.

Assay [4] concerns TRPC4 beta (transient receptor potential cation channel C4), mouse. Put plainly: potentiation of DAMGO EC20 TRPC4 response – cell-based, Fluo-4, HEK293 TRPC4beta/mu-opioid, confirmation (AID 2555;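 active = primary screen hit whose calcium fluorescence ratio, in both repeats, exceeds the weak agonist control mean by 3 SD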). The settings on record: DAMGO EC20, Fluo-4 calcium flux, at 10 µM; stronger effect = higher value.
The target in assay [5] is Short transient receptor potential channel 4 (Mus musculus) (UniProt Q9QUQ5). As to the kind of experiment: blockers of DAMGO-evoked TRPC4 calcium flux – cell-based, Fluo4, HEK293 TRPC4beta/mu-opioid, confirmation (AID 2636;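 active = calcium signal cut by more than 3 SD below the full-agonist control yet still positive, in both repeats and the earlier primary screen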). The note with it: at 10 µM; stronger effect = higher value.
Sequence of Short transient receptor potential channel 4 (Mus musculus) (Q9QUQ5 whole entry, looked up): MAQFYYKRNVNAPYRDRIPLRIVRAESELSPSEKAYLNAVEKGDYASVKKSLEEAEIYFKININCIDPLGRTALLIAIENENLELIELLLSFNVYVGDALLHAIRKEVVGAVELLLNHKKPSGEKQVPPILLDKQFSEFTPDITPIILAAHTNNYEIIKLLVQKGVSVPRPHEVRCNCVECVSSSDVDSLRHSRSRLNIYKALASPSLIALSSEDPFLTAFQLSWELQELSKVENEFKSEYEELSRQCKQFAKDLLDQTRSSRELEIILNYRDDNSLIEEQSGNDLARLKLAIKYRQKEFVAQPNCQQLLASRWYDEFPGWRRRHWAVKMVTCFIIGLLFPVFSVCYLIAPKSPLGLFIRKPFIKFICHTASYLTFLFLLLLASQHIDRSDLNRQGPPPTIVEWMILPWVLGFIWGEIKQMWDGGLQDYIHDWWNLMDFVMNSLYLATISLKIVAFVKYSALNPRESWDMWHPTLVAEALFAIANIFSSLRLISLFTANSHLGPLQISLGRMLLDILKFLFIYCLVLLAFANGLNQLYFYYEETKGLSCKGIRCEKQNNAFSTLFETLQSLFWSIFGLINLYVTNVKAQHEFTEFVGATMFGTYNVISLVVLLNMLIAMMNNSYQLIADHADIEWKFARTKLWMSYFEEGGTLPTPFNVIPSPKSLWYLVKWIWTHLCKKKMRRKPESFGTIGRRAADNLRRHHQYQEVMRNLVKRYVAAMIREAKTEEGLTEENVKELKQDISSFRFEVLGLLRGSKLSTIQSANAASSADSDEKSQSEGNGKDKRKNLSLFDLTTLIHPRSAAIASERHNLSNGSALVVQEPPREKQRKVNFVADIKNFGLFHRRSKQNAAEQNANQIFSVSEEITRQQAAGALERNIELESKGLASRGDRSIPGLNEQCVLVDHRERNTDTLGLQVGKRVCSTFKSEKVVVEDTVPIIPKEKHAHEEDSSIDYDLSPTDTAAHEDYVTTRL
The target is the same in assay [6]. Put plainly: blockers of DAMGO-evoked TRPC4 calcium flux – cell-based, second round, Fluo4, HEK293 TRPC4beta/mu-opioid, 1 µM, confirmation (AID 2637;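 active = calcium signal ratio cut to more than 3 SD under the fully stimulated control mean yet still positive, in both repeats and the primary screen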). The note with it: at 1 µM; stronger effect = higher value.
Assay [7] has the same target. Put plainly: calcium entry via TRPC4 opening agents – cell-based, HEK293 TRPC4/mu-opioid, Fluo-4 calcium, dose response (AID 434937;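 active = primary screen activator hit with a dose response curve and TRPC4 channel activation at any tested dose; inactive = no activation, no dose response, or not a primary hit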).
For assay [8] the target is unchanged. As to the kind of experiment: potentiation of DAMGO-evoked TRPC4 calcium signal – cell-based, HEK293 TRPC4/mu-opioid, Fluo-4 calcium, EC20 DAMGO, dose response (AID 434941;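 active = earlier screen potentiator hit that boosts the TRPC4 ion channel at some dose, with a dose response; inactive = no potentiation, no dose response, or not a prior hit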;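 note: calcium entry triggered by an EC20 dose of DAMGO at the co-expressed mu-opioid receptor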).
For assay [9] the target is unchanged. As to the kind of experiment: block of DAMGO-driven TRPC4 calcium entry – cell-based, HEK293 TRPC4/mu-opioid, Fluo-4 calcium, dose response (AID 434942).
Assay [10] has as its target Short transient receptor potential channel 6 (Mus musculus) (UniProt Q61143). Put plainly: TRPC6 blockade by TRPC4 inhibitor hits – cell-based, HEK293, membrane potential dye, duplicate, selectivity assay for TRPC4 inhibitor project, confirmation (AID 434948;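 active = active in primary screen and both duplicates, each dropping signal beyond three positive-control SD with fluorescence still positive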). The settings on record: HEK293 TRPC6, membrane potential dye fluorescence, at 10 µM, stimulated with maximal-effect acetylcholine; stronger effect = higher value.

For assay [11] the target is unchanged. As to the kind of experiment: TRPC6 opening by TRPC4 activator hits – cell-based, HEK293, membrane potential dye, duplicate, selectivity assay for TRPC4 activator project, confirmation (AID 434950;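 active = membrane potential signal rise above negative control mean plus 3 SD in both duplicates, also active in the earlier TRPC4 screen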). The note with it: HEK293 TRPC6, membrane potential fluorescence, at 10 µM; activation: stronger effect = higher value; outcome: activation.
For assay [12] the target is unchanged. Put plainly: positive modulators of mouse TRPC6 channel – HEK293 cells, membrane potential dye, duplicate, selectivity assay for TRPC4 potentiator project, confirmation (AID 434952;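 active = compound raising the membrane signal above positive-control mean plus 3 SD in both repeats, and a primary screen hit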). The settings on record: HEK293 TRPC6, membrane potential dye fluorescence, at 10 µM, maximal acetylcholine added after compound; stronger effect = higher value.
The target of assay [13] is Short transient receptor potential channel 4 (Mus musculus) (UniProt Q9QUQ5). As to the kind of experiment: calcium flux activators in TRPC4/5HT1a cells, counter-screen for TRPC4 activator project, cell-based, second counter screen, HEK293 TRPC4/5HT1a, Fluo-4 (AID 434977;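 active = calcium signal rise above buffer-control mean plus 5 SD in both duplicates, and also a hit in the primary screen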). The settings on record: Fluo-4 calcium flux, at 10 µM; stronger effect = higher value.
A short description of assay [14]: serotonin-gated TRPC4 signal block – cell-based, second counter screen, HEK293 TRPC4/5HT1a, Fluo-4, counter-screen for TRPC4 inhibitor project, confirmation (AID 434978;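 active = primary screen active whose calcium signal fell more than 3 SD beyond the full-serotonin control mean in both duplicate plates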;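 for outcome: serotonin given first at submaximal then at maximal dose after compound preincubation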). The settings on record: Fluo-4 calcium flux, at 10 µM, serotonin added to trigger calcium flux; stronger effect = higher value. For orientation: A counterscreen serves to expose hits that act by an unwanted route or on another target.

For assay [15], the system named is TRPC4 (mouse), co-expressed with 5HT1a in HEK293. As to the kind of experiment: enhancement of serotonin-evoked TRPC4 response – cell-based, second counter screen, HEK293 TRPC4/5HT1a, Fluo-4, counter-screen for TRPC4 potentiator project, confirmation (AID 434979;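 active = signal rise over 3 SD above mean of control wells given weak agonist, in both repeats and first screen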). The settings on record: Fluo-4 calcium flux, at 10 µM, serotonin added at its EC20 dose; stronger effect = higher value.

A short description of assay [16]: nonspecific calcium rise without TRPC4 – cell-based, HEK293 mu-opioid receptor line, counter-screen for TRPC4 activator project, confirmation (AID 449723;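 active = hit in primary screen, with calcium signal over 5 SD above buffer well mean in both duplicates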;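 note: counter screen cells carry the mu-opioid receptor alone and lack TRPC4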). The settings on record: HEK293 mu-opioid cells, Fluo-4 calcium fluorescence, at 10 µM; stronger effect = higher value.
Assay [17] in a line: nonspecific potentiation of DAMGO calcium response – cell-based, HEK293 mu-opioid receptor line, counter-screen for TRPC4 allosteric potentiator project, confirmation (AID 449724;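 active = calcium signal rise more than 3 SD above the low-dose agonist control mean, in both duplicate plates and the primary screen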;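 note: HEK293 cells carrying mu-opioid receptor only with no TRPC4 channel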). The settings on record: HEK293 mu-opioid receptor cells, Fluo-4 calcium flux, at 10 µM, compound added before EC20 DAMGO stimulus; stronger effect = higher value.

For part of these data: Results with a measured potency or affinity are listed apart. Activity calls are given as the source filed them.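 Rule for the calls, unless noted: active = primary screen inhibitor hit that blocks the TRPC4 channel at some tested dose, yielding a dose curve; inactive = the rest.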

Sequence of Short transient receptor potential channel 6 (Mus musculus) (Q61143 whole entry, looked up): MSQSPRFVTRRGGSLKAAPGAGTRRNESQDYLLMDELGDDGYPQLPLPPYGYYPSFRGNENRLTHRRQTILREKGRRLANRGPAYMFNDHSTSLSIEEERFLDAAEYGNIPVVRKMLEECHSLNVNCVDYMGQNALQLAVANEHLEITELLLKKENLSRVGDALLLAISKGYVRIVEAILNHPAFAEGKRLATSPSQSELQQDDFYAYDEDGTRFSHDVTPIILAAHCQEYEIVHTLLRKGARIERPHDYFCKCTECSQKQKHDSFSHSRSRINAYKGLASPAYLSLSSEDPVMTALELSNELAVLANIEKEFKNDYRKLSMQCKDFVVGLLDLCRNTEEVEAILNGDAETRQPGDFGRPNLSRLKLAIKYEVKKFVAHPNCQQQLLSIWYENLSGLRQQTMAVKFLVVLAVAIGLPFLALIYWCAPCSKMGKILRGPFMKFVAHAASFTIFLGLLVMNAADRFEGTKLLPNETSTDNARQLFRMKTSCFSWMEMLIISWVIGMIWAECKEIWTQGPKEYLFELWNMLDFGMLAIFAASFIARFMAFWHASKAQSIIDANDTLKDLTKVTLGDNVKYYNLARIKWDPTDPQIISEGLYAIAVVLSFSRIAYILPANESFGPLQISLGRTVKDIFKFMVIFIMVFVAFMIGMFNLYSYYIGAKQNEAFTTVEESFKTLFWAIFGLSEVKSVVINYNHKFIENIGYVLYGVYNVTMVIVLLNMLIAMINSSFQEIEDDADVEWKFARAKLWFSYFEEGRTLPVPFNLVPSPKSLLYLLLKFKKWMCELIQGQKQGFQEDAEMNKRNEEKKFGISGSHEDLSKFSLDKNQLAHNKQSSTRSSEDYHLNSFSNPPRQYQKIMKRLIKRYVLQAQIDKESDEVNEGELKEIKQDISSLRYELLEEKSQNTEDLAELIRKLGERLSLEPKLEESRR

`NS(=O)(=O)c1ccc(NN=C2CCN(Cc3ccccc3)CC2)c([N+](=O)[O-])c1`: the result in assay [1], in assay [2], in [3], in assay [4], in [5] and in [6] was inactive. The result in assay [7], in [8], in [9], in assay [10], in assay [11] and in assay [12] was inactive. Also, the outcome in assay [13], in assay [14], in assay [16] and in assay [17] was inactive. The potentiation in [15] is 16.3% (active).

Take `CCc1ccc(OCc2ccc(C(=O)NCc3ccccn3)o2)cc1`: the result in [1], in assay [2], in [3], in assay [5], in [6] and in assay [7] was inactive. The outcome in assay [8], in assay [9], in assay [10], in [11], in assay [12] and in [13] was inactive. Further, the outcome in [14], in assay [15], in assay [16] and in [17] was inactive. Further, the potentiation in assay [4] is 19% (active).

For the molecule `O=C(NCC(c1ccco1)N1CCc2ccccc2C1)c1ccc(F)cc1` (stereo not given), the outcome in assay [1], in [2], in assay [3], in assay [4], in assay [5] and in assay [6] was inactive. Besides, the result in [7], in assay [8], in assay [9], in assay [10], in [11] and in assay [12] was inactive. Also, the outcome in assay [13], in [14], in assay [15], in assay [16] and in assay [17] was inactive.

Take `CN(CCNS(=O)(=O)c1ccc2c(c1)oc(=O)n2C)Cc1ccccc1`: the outcome in assay [1], in assay [2], in assay [3], in assay [5], in assay [6] and in [7] was inactive. The result in [8], in assay [9], in assay [10], in assay [11], in [12] and in [13] was inactive. The result in assay [14], in assay [16] and in [17] was inactive. Besides, the potentiation is 8% (active) in [4] and 13.7% (active) in assay [15].

The inhibition is the percentage by which the read-out fell short of the control. Regarding `COc1ccc(OC)c(Nc2c3c(nc4ccccc24)CCC3)c1`, the result in assay [1], in [2], in [3], in assay [4], in assay [6] and in assay [7] was inactive. For the same molecule, the outcome in assay [8], in [9], in [10], in [11], in assay [12] and in assay [13] was inactive. Also, the outcome in assay [15], in assay [16] and in [17] was inactive. The inhibition in assay [5] was 67% (active); in assay [14], 30.5% (active).

Regarding `NCCc1nnc(SCc2ccccc2)o1`, the result in assay [1], in [2], in [3], in assay [4], in assay [5] and in [6] was inactive. For the same molecule, the result in [7], in [8], in [9], in assay [10], in assay [11] and in assay [12] was inactive. The outcome in assay [13], in [14], in [15], in [16] and in assay [17] was inactive.

For the molecule `COc1cc(C2c3c(-c4ccccc4)n[nH]c3C(=O)N2c2ccccc2)ccc1O` (stereo not given), the outcome in assay [1], in assay [2], in assay [3], in [5], in [6] and in assay [7] was inactive. Further, the result in [8], in assay [9], in assay [10], in assay [11], in [12] and in assay [13] was inactive. In addition, the result in assay [14], in assay [16] and in assay [17] was inactive. For the same molecule, the potentiation in [4] was 16% (active); in [15], 17% (active).

Regarding `CCNC(=S)N/N=C/c1cc(C)n(-c2ccc(Cl)cc2)c1C`, the outcome in assay [1], in assay [2], in [3], in [5], in [6] and in assay [7] was inactive. Moreover, the outcome in assay [8], in assay [9], in assay [10], in assay [11], in assay [12] and in assay [13] was inactive. The result in [14], in assay [16] and in assay [17] was inactive. Moreover, the potentiation in assay [4] was 19% (active); in [15], 17.3% (active).

For the molecule `NC(=O)C(c1cccc(Cl)c1)c1ncc(C(F)(F)F)cc1Cl` (stereo not given), the result in assay [1], in assay [2], in [3], in assay [4], in assay [5] and in [6] was inactive. The outcome in [7], in assay [8], in assay [9], in [10], in assay [11] and in [12] was inactive. The result in [13], in assay [14], in assay [16] and in [17] was inactive. Further, the potentiation in [15] is 7.72% (active).

As for `O=[N+]([O-])c1ccc(S(=O)(=O)NCCCc2ccccc2)cc1`, the result in [1], in assay [2], in [3], in assay [4], in [5] and in assay [6] was inactive. Besides, the outcome in assay [7], in assay [8], in assay [9], in assay [10], in assay [11] and in assay [12] was inactive. Besides, the result in assay [13], in [14], in [15], in [16] and in assay [17] was inactive.

Take `COc1ccc(C(=O)N2CCN(c3c(C)cccc3C)CC2)cc1OC`: the result in assay [1], in assay [2], in assay [3], in assay [4], in assay [5] and in assay [6] was inactive. The outcome in assay [7], in assay [8], in [9], in assay [10], in [11] and in assay [12] was inactive. For the same molecule, the outcome in assay [13], in assay [14], in [16] and in assay [17] was inactive. Besides, the potentiation in assay [15] was 15% (active).

As for `CCCCCCCCCCOC(=O)Cn1c(COc2ccccc2)[n+](C)c2ccccc21`, the outcome in assay [1], in assay [2], in assay [3], in assay [4], in assay [5] and in assay [6] was inactive. The result in [7], in assay [8], in [9], in [10], in assay [11] and in assay [12] was inactive. For the same molecule, the result in assay [13], in [14], in assay [15], in [16] and in assay [17] was inactive.

For the molecule `CC(C)Cc1nc(N2CCN(C(=O)C(C)C)CC2)c(C#N)c2c1CCC2`, the outcome in [1], in [2], in assay [3], in assay [5], in assay [6] and in [7] was inactive. The outcome in assay [8], in [9], in assay [10], in assay [11], in assay [12] and in assay [13] was inactive. In addition, the result in assay [14], in assay [15], in assay [16] and in assay [17] was inactive. Also, the potentiation in assay [4] is 33% (active).

For `CSc1ccccc1OC1CCN(Cc2ccccc2)CC1`, the result in [1], in assay [2], in assay [3], in [4], in assay [5] and in [6] was inactive. Further, the result in [7], in assay [8], in assay [9], in assay [10], in [11] and in assay [12] was inactive. For the same molecule, the result in assay [13], in assay [14], in assay [15], in [16] and in assay [17] was inactive.

For `CCc1ccc(Nc2n[n+](-c3ccccc3)c(/C=C/c3ccccc3)s2)cc1`, the outcome in assay [1], in assay [2], in assay [3], in assay [5], in [6] and in [7] was inactive. Also, the result in assay [8], in [9], in [10], in assay [11], in [12] and in assay [13] was inactive. In addition, the result in [14], in assay [16] and in [17] was inactive. Also, the potentiation in assay [4] is 14% (active); in [15] it was 14.8% (active).

Values taken from PubChem BioAssay.
